Tests used:
Assay in all cases: PBM binding z-score (relative to random genomic background probes); higher = stronger binding; sequences stand for … in GC…GCGATTGACAGCGTAGAATGAAGG
[1] = test system: RARb homodimer (NR concentration 270 nM)
In short: (§1)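 Binding buffer was PBS pH 7.4 with 2% milk, 0.02% Triton X-100, 1 mM DTT, 0.2 mg/mL BSA and 0.4 mg/ml salmon testes DNA. In it, ligand-free nuclear receptor dimers were incubated 1 h on custom Agilent 4×180K protein-binding microarrays carrying double-stranded probes. Antibodies against each partner (one per run) detected binding, and z-scores were calculated against random background probes after regression normalization of scanned fluorescence.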

[2] = test system: RARg:RXRa (NR concentration 270 nM, RXRa partner concentration 90 nM)
In short: as §1

[3] = test system: RARg homodimer (NR concentration 270 nM)
In short: as §1

[4] = test system: RXRa DBDmut IVT, anti-RXR (DBD mutation: RXRa K156A/R161A, NR concentration 90 nM)
In short: as §1

[5] = test system: RXRa homodimer (NR concentration 180 nM)
In short: as §1

[6] = test system: THRa:RXRa (NR concentration 90 nM, RXRa partner concentration 90 nM)
In short: as §1

[7] = test system: THRa homodimer (NR concentration 90 nM)
In short: as §1

[8] = test system: VDR homodimer (NR concentration 270 nM)
In short: as §1

Sequence | PBM binding z-score [1] | PBM binding z-score [2] | PBM binding z-score [3] | PBM binding z-score [4] | PBM binding z-score [5] | PBM binding z-score [6] | PBM binding z-score [7] | PBM binding z-score [8]
GATACAGGGTCAGCTAGAGGCCAGCGTATGGAAA | 3.69 | 6.91 | 5.12 | 0.996 | 4.79 | 3.11 | 0.434 | 0.825
ATCGAAAGGCCGAGGTGAGTATAGAGAAAGGGAA | 0.669 | 0.835 | 1.25 | -0.863 | 0.294 | 0.936 | 0.0762 | -0.433
CCGACTGGGGAAAGGTTACCATAACGCACAGCCA | 1.86 | 1.66 | 0.984 | -0.493 | 2.28 | 1.13 | -0.224 | -0.242
CCGACTCGGGCAGAAAGGTTACCATACCATCCGG | 1.59 | 1.41 | 1.02 | -0.246 | 1.6 | 1.01 | -0.699 | -0.0904
TCATATAGGTATACAGGTGAAAGTCCGTAAGTTA | 0.863 | 0.487 | 0.35 | 1.58 | 1.14 | 0.729 | 0.585 | 0.541
ATCTCTAGGTAAAGATAGTTCAGTGGATGCAAAT | 0.847 | 0.4 | 0.785 | -0.122 | 0.17 | 0.667 | 0.0913 | 0.205
TCTCGGAGGACAGGAAGGTCAGAGCTTTCCAGAG | 3.54 | 2.42 | 2.34 | 0.51 | 1.69 | 2.1 | 0.256 | 0.37
ATCTCTAGGTAACAATTTCAGTGAAAGAGAGGAC | 0.316 | 0.547 | 0.814 | 0.235 | 0.51 | 1.06 | 0.784 | 0.542
GCTAGTAGGCCATTTGGGTCACTCAATGACGGGC | 2.03 | 0.972 | 1.33 | 0.0324 | 0.766 | 1.75 | 0.382 | 0.26
ATATGTAGGTTATCGGGTCATGCAGTTTGCGCAT | 3.1 | 3.43 | 2.66 | 0.921 | 3.76 | 3.54 | 3.02 | 3
CCGAGTAGGTTCTGGGGCATTCAGGCAACGGTGA | 0.469 | -0.508 | -0.495 | -0.0942 | -0.58 | 0.118 | 0.0185 | 0.0206
CCTAGCAGGCCTGGGTCACTCAAGCATTTCGCTT | 1.69 | 1.25 | 0.967 | -0.144 | 0.958 | 1.48 | 0.229 | -0.269
GATACAGGGTCAGCTAGAGGCCAAAGTATGGAAA | 3.52 | 7.25 | 5.27 | 1.21 | 4.76 | 3.25 | 0.447 | 1.3
CCTCGGATGACAGAAGGTCAGAGCTGTCCGCTTT | 2.83 | 2.49 | 2.16 | 0.111 | 2 | 1.95 | -0.359 | 0.287
CCGACTGGGGCAGAAGGGTTACCATACCATCCGG | 1.08 | 0.666 | 0.787 | -1.36 | 0.641 | 0.0428 | -0.605 | -0.332
TATACAGTGTCAAAGGCCAGAGTACGAATGTCGA | 1.59 | 1.53 | 1.65 | -0.125 | 1.49 | 0.336 | -0.189 | 0.636
CCTACTGGGCCAAAGGTAATTGATTCCAATGCTC | 0.00337 | 0.0107 | 0.0633 | -0.288 | 0.00386 | 0.0403 | -0.123 | -0.113
ACAGACAGGTGATGAAGGTGACTCAGGCTATCAT | 1.34 | 0.646 | 0.55 | -0.283 | 0.581 | 1.01 | -0.00476 | -0.102
AGTCAAAGTTCACTAGGTACCGTAAGATTCAGCT | 3.6 | 4.92 | 5.92 | 4.36 | 3.75 | 1.65 | -0.132 | 3.97

Sequence | PBM binding z-score [1] | PBM binding z-score [2] | PBM binding z-score [3] | PBM binding z-score [4] | PBM binding z-score [5] | PBM binding z-score [6] | PBM binding z-score [7] | PBM binding z-score [8]
GCTAGCAGTCCATTTGGGTCACTCAATGACGGGC | 1.54 | 0.428 | 0.586 | 0.506 | 0.617 | 1.82 | 0.507 | 0.912
CGTCAAAGTTCGACTAAGGTAACGTAAAGCACGC | 1.77 | 2.14 | 1.99 | 2.97 | 1.5 | 4.99 | 1.58 | 1.03
AGAATGTGGTTAAGATCAGGGAAACAGAATACAT | 0.296 | 0.287 | 0.502 | -0.315 | -0.0174 | 0.458 | -0.00414 | 0.151
CCTTTCGGGTCAAGGTTATAGCACGGGTGGTACG | 3.76 | 5.07 | 5.07 | 2.03 | 5.56 | 3.97 | 3.16 | 1.97
TCTAGTTGGTCACAGAGGTCACACACGACGGGTA | 4.61 | 5.8 | 5.57 | 1.63 | 6.43 | 3.97 | 2.54 | 4.18
ATATGTAGGTTACATCCGGGTGATTCAGGCTATG | 0.887 | 1.19 | 1.11 | 0.378 | 1.27 | 2.07 | 0.9 | 0.101
GGAACGAGGGTAAAGTTGATAGCATCTGTCGACG | 0.332 | 0.683 | 0.562 | 0.929 | 0.974 | 0.383 | -0.45 | 0.411
TATATTAGTTGAAGGGCAACCGACGAGTCCGTTT | 1.37 | 0.983 | 1.22 | 0.547 | 0.884 | 0.415 | -0.0239 | 1.91
CCTTCTGGGCCACGAAAGGTCATTGATTCAGTGA | 4.62 | 4.94 | 4.61 | 0.819 | 5.38 | 4.04 | 0.878 | 2.42
CATACAGGGTCAGCTAGGCCAAAGTAGGGACGGC | 3.27 | 4.71 | 5.14 | 1.49 | 4.24 | 3.16 | 0.87 | 2.11
TGAATGTGGTTATAAGATCAGGGAACGTTGCAAA | 0.38 | 0.101 | 0.404 | -0.35 | 0.0364 | 0.133 | 0.0859 | 0.37
GCATATAGGTAATACGAGGTGAAAGTCCGATTGT | 0.883 | 0.378 | 0.419 | 0.527 | 0.781 | 4.46 | 1.41 | -0.0522
TGTCAAAGTTCAAAGGGAACGTAAGTATCCACAC | 3.12 | 5.56 | 5.38 | 4.04 | 4.94 | 2.06 | -0.715 | 4.05
CTCGAAAGTTCGGTTGAGGTGAGTATACGGATAA | 1.12 | 0.738 | 0.973 | 1.24 | 0.161 | 4.57 | 1.37 | 0.742
ACTAGCAGGCCAAGGGTCACTCAAGATTAGTCCG | 3.86 | 4.17 | 3.74 | 0.678 | 3.93 | 2.65 | 0.199 | 1.29
TCTTTTAGATCAATAGAGGTTAAGAAAGTGCGCT | 1.25 | 1.22 | 1.09 | 0.967 | 1.58 | 2.4 | -0.64 | 0.459
CCTTACGGATCACTGACAGGTTATAGCATTTGGA | 0.537 | 0.614 | 0.579 | 0.744 | 0.347 | 0.372 | 0.628 | 0.612
CCTAGCAAGCCAGGGTCACTCAAGCATTTCGCTT | 2.62 | 2.97 | 2.62 | 0.907 | 3.86 | 3.03 | 1.1 | 1.69
ATCTCTAGGTAAAAGTTCGGTGAATCCCGAGGAT | 0.446 | 0.536 | 0.526 | 0.2 | 0.463 | 0.583 | 0.177 | 0.68

Sequence | PBM binding z-score [1] | PBM binding z-score [2] | PBM binding z-score [3] | PBM binding z-score [4] | PBM binding z-score [5] | PBM binding z-score [6] | PBM binding z-score [7] | PBM binding z-score [8]
CCTTATGGGTCAAGGTTATAGCACGGGTGGTACG | 2.91 | 4.01 | 4.26 | 0.11 | 3.78 | 2.22 | 0.64 | 1
CTACCAAGGTGAATAAGGTCGTTGATTACTATTC | 2.05 | 1.54 | 1.21 | 1.38 | 1.71 | 3.6 | 2.67 | 2.68
CTGCCTAGGTCAGGGCCAGTATAGGAGGAACGTT | 2.43 | 2.85 | 3.61 | -0.445 | 1.25 | 1.88 | 0.182 | -0.173
GCTCGCAGGACAAGGTCAGAGCTTTGTCCGTAGA | 2.58 | 2.71 | 2.74 | 0.16 | 2.1 | 2.5 | 1.09 | -0.354
GATACAGGGTCAGCTAAAGGCCAGAGTATGGAAA | 3.61 | 6.61 | 5.01 | 0.751 | 4.45 | 3.02 | 0.329 | 0.806
CAAACTAGGTCAAGAGGTCACAGTCCGCTTCCCG | 5.76 | 7.87 | 7.83 | 2.79 | 7.55 | 4.57 | 3.21 | 3.7
CGAACTAAGTCAGAACAGGACAGTGAAGGATGAT | 0.68 | 0.103 | 0.431 | 0.106 | 0.167 | 1.14 | -0.281 | -0.107
TCTAGTTGGTCAAAGGTCAGACACTCGAAATGCG | 4.51 | 6.12 | 5.15 | 1.57 | 6.68 | 3.09 | 1.49 | 1.89
CGTCCAAGGCCAGCAGGTCAGTGAAAGCGACGTG | 2.34 | 1.85 | 2 | -0.479 | 0.648 | 1.3 | 0.193 | -0.465
CCAGACAGGTGAAGGGTAACTCAGTCTGGTACGC | 0.722 | 0.492 | 0.626 | -0.69 | 0.751 | 0.21 | -0.441 | -0.55
ATCTCTAGGTAAAGATAGTTCAATGAATGCAAAT | 1.4 | 1.08 | 1.05 | 0.373 | 0.737 | 1.05 | -0.0901 | 1.15
TCTATTAGTTGATTAGTGCAACCGAAACAGCGGA | 0.0135 | 0.467 | 0.362 | 0.964 | 0.333 | 0.158 | 0.00829 | 0.654
CCTTACGGGTCACGAGGTTATTGCACGACGAGCG | 4.19 | 6.12 | 5.46 | 1.83 | 7.15 | 3.67 | 1.4 | 2.55
TCTAACAGGCCAGAGGGTCACTCAAGAGGTACGG | 3.05 | 2.78 | 2.14 | 1 | 2.88 | 1.71 | -0.107 | 0.997
CCCACTGGGCCAAAGGTCATTGATTCCAATGCTC | 4.72 | 5.82 | 4.39 | 0.468 | 6.2 | 3.27 | 0.821 | 2.28
TTACCAAGTTGAAAGGTCGTTGATGCACGCCTTG | 2.1 | 2.9 | 1.34 | 1.31 | 4.21 | 1.92 | -0.189 | 1.58
CGAACTAGGTCATCCAGGACAGTGCATACATTGA | 3.21 | 4.04 | 4.52 | 2.45 | 2.88 | 3.65 | 2.06 | 2.29
CGTCAAAGTTCAACGTAACGTAACAGAAAGCAGC | 3.83 | 5.52 | 5.97 | 4.56 | 4.19 | 1.78 | -0.366 | 3.03
GATACAGGGTCAAGGCGAGAGTACGCGTATTGAT | 3.23 | 5.39 | 4.87 | 2.77 | 5.61 | 3.32 | 1.11 | 2.48

Reference: the supplement of paper PMC6555819
